Measurements taken from PubChem BioAssay (NCATS).
Records with an inconclusive call do not appear. A call without a number means that no potency is given here. The source made the active and inactive calls. Calls follow the shape of the full dose curve.

Test: Primary qHTS for Vero E6 cytotoxicity: counterscreen for inhibitors of SARS-S pseudo-typed particle cell entry (AID 1479150)
Conditions: cell viability; series mostly up to 57.1 µM
Potency is read from the fitted curve at half-maximal effect.

| Compound | Potency |
| --- | --- |
| O=C(OCC(O)CO)c1ccccc1Nc1ccnc2c(C(F)(F)F)cccc12 (stereo not drawn) | inactive |
| CCOC(=O)c1ccc(OC(=O)CCCCCN=C(N)N)cc1 | inactive |
| CCCCC(CC)COC(=O)C(C#N)=C(c1ccccc1)c1ccccc1 (stereo not drawn) | inactive |
| C[N+]1(C)CCC(=C(c2ccccc2)c2ccccc2)CC1 | inactive |
| C[C@@H]1CCC[C@H](C)N1CCCC(O)(c1ccccc1)c1ccccn1 (stereo partly drawn) | inactive |
| OC(CCN1CCCCC1)(c1ccccc1)c1ccccc1 | inactive |
| CCN(CC)CCOC(=O)C(Cc1cccc2ccccc12)CC1CCCO1 (stereo not drawn) | inactive |
| O=C1O[C@H]([C@@H](O)CO)C(O)=C1O | inactive |
| Nc1c(NC/C=C\COc2cc(CN3CCCCC3)ccn2)c(=O)c1=O | inactive |
| CCOc1ccc(Cc2nccc3cc(OCC)c(OCC)cc23)cc1OCC | 17.8 µM (active) |
| CCCCNc1ccc(C(=O)OCCN(CC)CC)cc1 | inactive |
| C1CCN2C[C@@H]3C[C@@H](CN4CCCC[C@@H]34)[C@H]2C1 | inactive |
| CC(=O)Nc1ccc(S(=O)(=O)Nc2ccc([N+](=O)[O-])cc2)cc1 | inactive |
| OCc1cc(C(O)CNCCCCCCOCCCCc2ccccc2)ccc1O (stereo not drawn) | inactive |
| CCCCCCOC(=O)NC(=N)c1ccc(NCc2nc3cc(C(=O)N(CCC(=O)OCC)c4ccccn4)ccc3n2C)cc1 | inactive |
| Cn1cc(C(=O)[C@@H]2CCc3nc[nH]c3C2)c2ccccc21 | inactive |
| CC[N+](CC)(CC(=O)Nc1c(C)cccc1C)Cc1ccccc1 | inactive |
| CCn1c(=O)c2c(nc(C=Cc3ccc(OC)c(OC)c3)n2C)n(CC)c1=O | inactive |
| CN1CCC(=C2c3ccccc3CCc3cccnc32)CC1 | inactive |
| CN1CCN(c2c(F)cc3c(=O)c(C(=O)O)cn(CCF)c3c2F)CC1 | inactive |
| O=C1CC2(CCCC2)CC(=O)N1CCCCN1CCN(c2ncccn2)CC1 | inactive |
| O=C(OCC(O)CO)c1ccccc1Nc1ccnc2cc(Cl)ccc12 (stereo not drawn) | inactive |
| C#CC1(O)CC[C@H]2[C@@H]3CCC4=CCCC[C@@H]4[C@H]3CC[C@@]21C (stereo partly drawn) | inactive |
| CCCC(=O)O[C@]1(C(=O)CC)CC[C@H]2[C@@H]3CCC4=CC(=O)CC[C@]4(C)[C@H]3[C@@H](O)C[C@@]21C | inactive |
| Nc1ccn([C@H]2CC[C@@H](CO)O2)c(=O)n1 | inactive |
| COc1ccc(-n2nc(CCC(=O)N(C)O)cc2-c2ccc(Cl)cc2)cc1 | inactive |
| CN(C)CCC(c1ccccc1)c1ccccn1 (stereo not drawn) | inactive |
| Oc1ccc(O)cc1 | inactive |
